TRPM1 prom inh: inhibitors of MITF-driven TRPM1 promoter in melanoma cells | SK-MEL-5 TRPM1 promoter luciferase, 24 h | inhibition, % at 12.5 µM | actives 0.83% (n = 330,000) | AID 488899;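 active = mean inhibition across replicates of 60% or more, whatever share of single replicates reaches that level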
HIF-2a block: blocks HIF-2a reporter activity. 786-0 RCC cells HIF-2a reporter, luciferase luminescence, overnight. inhibition, % at 18.8 µM. actives 0.72% (n = 360,000);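 active = inhibition of the luminescence signal of 40% or more relative to plate controls, in a single-dose primary screen at 18.75 µM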
TROY signal inh: inhibitors of TROY-dependent NF-kB signaling | Q293 LMP1-TROYcd NF-kB luciferase reporter, 4 h | inhibition, % at 10 µM | actives 0.98% (n = 360,000);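 active = compounds whose plate-normalised and pattern-corrected inhibition of the luciferase reporter signal at the single screening dose is 50% or more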
Peg3 promoter: inhibitors of Peg3 promoter; HeLa PEG-Prom luciferase reporter, luminescence, overnight; inhibition, % at 20 µM; actives 1.7% (n = 360,000); AID 588405;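 active = inhibition of at least 50% at 20 µM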
TWEAK Fn14 block: blocks TWEAK-Fn14 interaction in a reporter cell assay; TWEAK-stimulated Fn14 reporter cells, luciferase luminescence, 8 h; inhibition, % at 10 µM; actives 2% (n = 360,000); AID 1159606; in the data active = inhibition above about 50%
EBV LMP1 NFkB: reduces LMP1-driven NF-kappaB luciferase signal; LMP1-induced NF-kappaB luciferase reporter cells, luminescence; inhibition, % at 12.5 µM; actives 0.69% (n = 350,000); in the data active = inhibition above about 41%;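 note: 0% = neutral control wells and 100% = reference inhibitor control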
Numbers without * were called inactive; / = no result given. The list is not random: actives were taken first. Their share in the collection is about 4%.

SMILES	TRPM1 prom inh	HIF-2a block	TROY signal inh	Peg3 promoter	TWEAK Fn14 block	EBV LMP1 NFkB
COCCNc1nc(-c2ccccc2CO)c2sc(-c3ccccc3)cc2n1	/	-17	-9	-1	-2	/
Cc1cc(-c2ccccc2)n(-c2cc(N/N=C/c3ccccc3O)ncn2)n1	50	47*	42	45	69*	21
CC(C)=CC(=O)O[C@@H]1Cc2cc3ccc(=O)oc3cc2OC1(C)C	9	-3	-11	9	-6	2
Cc1c(/C(O)=C2/C(=O)C(=O)N(CCN(C)C)C2c2ccc(C(C)C)cc2)cnn1-c1ccccc1 (stereo not given)	4	24	-6	9	12	-7
O=C(CCCN1C(=O)/C(=C/c2ccccc2Cl)SC1=S)NNC(=O)c1ccncc1	10	82*	68*	21	79*	8
CN(C)CCCn1c2c3ccccc3ccc2c2oc(=O)c3ccccc3c21	80*	-94	-36	97*	-32	-23
CN(C)CCCNC1=CC(=O)OC12CCCCC2	-5	7	/	12	90*	1
C#CCOCCOCCOCCNc1nc(N2CCN(C(=O)CCCCCCCCCCNC(=O)[C@H]([C@@H](C)CC)n3cc(CCCCN=C(N)N)nn3)CC2)nc(N2CCN(C(=O)CCCCCCCCCCNC(=O)[C@@H]([C@H](C)O)n3cc(C)nn3)CC2)n1	65*	-7	9	1	-30	3
CC(C)N(C(=S)Nc1ccc(S(=O)(=O)N2CCOCC2)cc1)c1ccccc1	/	8	-5	14	-17	/
O=C(Nc1ccc2c(c1)OCO2)c1cc(C2CCCCN2S(=O)(=O)Cc2ccccc2)on1 (stereo not given)	/	-172	64*	-268	9	/
C/C(=C\c1ccc(Cl)cc1)C(=O)c1c(C)cc(C)[nH]c1=O	7	30	32	5	31	22
CSc1cnn(CCC#N)c(=O)n1	/	5	-8	/	4	/
C=CCNC(=O)C1CC2Cn3c(nc4cc5ccccc5cc43)C2N1C (stereo not given)	-14	-48	-5	-43	-1	-7
CC(=O)Nc1ccc(N/C=C/C(=O)c2ccco2)cc1	-59	-224	-9	-234	-9	-17
CCC(CC)COC(=O)C1=C(C)NC(=O)NC1c1ccccc1Br (stereo not given)	-13	16	8	19	81*	3
O=C1CC(=C(c2ccccc2)c2ccccc2)C(=O)N1CCCCN1CCN(c2cccc(Cl)c2)CC1	10	28	7	50*	30	-5
COc1ccc(N2CCN(CCNC(=O)CCCn3c(=O)[nH]c4cc(Cl)ccc4c3=O)CC2)cc1	11	4	18	8	1	81*
O=C(NCc1ccc(C(F)(F)F)cc1)c1ccc(-c2ccc(F)c(F)c2)c2ccoc12	/	-19	13	-6	2	/
Nc1c(C(=O)NCc2ccco2)c2nc3ccccc3nc2n1CCc1ccccc1F	2	-48	54*	42	44	-4
CC(=O)Oc1ccc2ccccc2c1C(NC(=O)Cc1ccccc1)c1ccc(Cl)cc1 (stereo not given)	10	11	36	50	55*	-6
O=C(COC(=O)c1cc(S(=O)(=O)Nc2ccccc2Cl)ccc1O)Nc1nc2ccccc2s1	10	-46	60*	-9	-11	-6
Nc1nc(COC(=O)C2CCN(C(=O)c3ccc(Cl)cc3)CC2)nc(Nc2ccccc2)n1	2	3	0	0	-3	1
COc1ccc(-c2csc(N3C(=N)SCC3=O)n2)cc1	-5	-164	38	-192	65*	-25
CCN(C(=S)Nc1cc(S(=O)(=O)N2CCOCC2)ccc1Cl)c1cccc2ccccc12	18	18	15	12	87*	3
CCC(=O)NC1=C(Nc2ccc(N)cc2)C(=O)c2ccccc2C1=O	-14	-179	33	-169	52*	-11
SMILES	TRPM1 prom inh	HIF-2a block	TROY signal inh	Peg3 promoter	TWEAK Fn14 block	EBV LMP1 NFkB
CC(C)NC(=O)Nc1ccc2c(c1)C(=O)N([C@H](C)CO)C[C@H](C)[C@@H](CN(C)S(=O)(=O)c1cn(C)cn1)O2	0	11	-16	-15	-7	-3
COc1cc2sc(NC(=O)c3ccco3)nc2cc1Cl	-60	-217	-72	-175	-15	-23
C[C@@H]1CN([C@@H](C)CO)C(=O)c2c(c3ccccc3n2C)-c2ccccc2CO[C@H]1CN(C)C(=O)[C@H](C)c1ccccc1	/	8	11	12	14	13
CCCCn1c(CCC)nc([N+](=O)[O-])c1Sc1ccc(Cl)cn1	25	30	0	20	40	8
CCOC(=O)CCN(C(=S)Nc1ccccc1)C1CCCCC1	-12	6	6	-1	8	5
CC(=O)c1ccc(OCCCC(=O)Nc2cc(S(=O)(=O)N3CCCCC3)ccc2C)cc1	1	5	1	27	6	-5
CCCCN(CC)C(=S)Nc1ccc2nc(N3CCN(C)CC3)cc(C)c2c1	-9	-29	68*	-22	55*	10
O=C(CCc1ccccc1)NNC(=O)COc1ccccc1Cl	-9	7	-17	-4	26	3
CCOC(=O)/C(C#N)=C1/C=C(C)NC(c2ccccc2O)=N1	53	-74	54*	39	57*	-9
C=CCNC(=O)C1CCN(S(=O)(=O)c2ccc3ccccc3c2)CC1	19	15	-10	10	9	-14
COc1ccccc1OCc1ccc(C(=O)c2ccccc2)cc1	-21	-205	-19	-127	-25	63*
C[C@@H]1CN([C@@H](C)CO)C(=O)c2cc(NC(=O)Nc3ccccc3)ccc2O[C@@H](C)CCCCO[C@H]1CN(C)C(=O)Nc1ccc(C(F)(F)F)cc1	/	4	15	12	13	9
COc1ccc(OCCCC(=O)NCCc2ccc(OC)c(OC)c2)cc1	16	11	21	6	14	9
COc1ccccc1CN1C[C@@H]2C[C@@H](c3ccc(Cl)cc3)N3CCC[C@@]23C1=O	3	27	-5	-3	15	13
C/C(=N\NC(=O)c1cc2ccccc2cc1O)c1cccs1	1	-27	-8	-61	53*	28
COC(=O)CCC(=O)OC1(C)C(=O)C=C2C=C(C3CC3)N(CC3CC3)C=C2C1=O (stereo not given)	12	5	16	-7	-6	50*
O=C(CC1C[C@H](C(=O)N2CCOCC2)[C@@]2(CCC3CCCC3)c3[nH]c4ccccc4c3CCN2C1=O)NCC12CC3CC(CC(C3)C1)C2 (stereo not given in full)	14	-29	3	34	50*	12
CCOc1ccc(/C=C/C(O)=C2/C(=O)NC3(C)CC2c2ccccc2O3)cc1OC (stereo not given)	51	22	17	37	36	-44
CNC1(C)[C@H]2CC[C@H](C2)C1(C)C (stereo not given in full)	1	-3	-9	-6	-1	81*
COc1ccc(NS(=O)(=O)c2ccc3nc(COc4cccc5ccccc45)[nH]c3c2)cc1	10	22	38	30	59*	-5
OC(c1ccc2c(c1)OCO2)c1ncc(-c2cccc(C(F)(F)F)c2)[nH]1 (stereo not given)	/	6	19	6	10	/
COC(=O)N1C(=O)[C@](c2ccc(Cl)cc2)(C(C)C)N1C(=O)OC	19	23	6	31	38	2

Screening results (PubChem BioAssay)
